Here are results for 16 compounds from paper PMC5540273 (PLoS ONE, 2017).

Some test systems named below: MELK; MERTK; MET; MKK7; MKNK1; MKNK2.
Holding throughout (conditions): concentration: 1 μM, replicates: in singlicate; n = 1
The next assay has as its system T1, MEK5.
T1 construct: gene MAP2K5

The test system of another assay is T2, MEK6.
T2 construct: gene MAP2K6

A further assay relates to T3, MINK.
T3 construct: gene MINK1

The subject of the next assay is T4, MLCK.
T4 construct: gene MYLK3
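Note: KINOMEscan kinase panel screen.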

Take `Cc1cccc(Nc2nc(N[C@H]3CCCC[C@H]3N)ncc2C(N)=O)c1.Cl` [GSK986310]: the “%Inh” value turned out to be 98.4% in the assay with MEK5; 5% with MEK6; 0% in the assay on MELK; 64% in the assay on MERTK; 0% in the assay with MET; 73% in the assay on MINK. Besides, the “%Inh” value in the assay on MKK7 amounted to 0%; in the assay with MKNK1 it was 0%; with MKNK2 it was 17%; in the assay on MLCK it was 13%.
For the compound `Cc1cc(-c2ccnc(Nc3cccc(C#N)c3)n2)cc(C)c1O` [GSK1440913], the “%Inh” value is 23% with MEK5; 35% in the assay on MEK6; 0% with MELK; 42% in the assay with MERTK; 38% in the assay with MET; 52% with MINK. Further, the “%Inh” value with MKK7 was 36%; in the assay with MKNK1, 2%; with MKNK2, 2%; in the assay with MLCK, 77%.
For `Cc1ccc(O)cc1Nc1ccnc2cc(-c3ccc(CN4CCCCC4)o3)ccc12` [GW557777], the “%Inh” value in the assay with MEK5 worked out at 97.9%; in the assay with MEK6 it was 15%; in the assay on MELK, 0%; in the assay with MERTK it was 13%; in the assay with MET, 0%; in the assay on MINK, 38%. Moreover, the “%Inh” value with MKK7, in the assay with MKNK1, in the assay on MKNK2 and in the assay on MLCK was 0% throughout.
With `Cc1ccc(Nc2ccnc(Nc3ccc(C)c(F)c3)n2)cc1O.Cl` [GW582868], the “%Inh” value in the assay on MEK5 turned out to be 92.8%; with MEK6, 0%; in the assay with MELK it was 0%; in the assay with MERTK, 38%; with MET, 0%; in the assay with MINK, 0%. Besides, the “%Inh” value in the assay with MKK7 came to 0%; in the assay on MKNK1, 0%; in the assay on MKNK2, 7%; in the assay with MLCK, 24%.
Turning to `CC(C)(C)c1ccc(C(=O)Nc2cn3cc(-n4ccnc4)ccc3n2)cc1`, the “%Inh” value worked out at 99% with MEK5; 0% in the assay on MEK6; 0% with MELK; 0% in the assay on MERTK; 0% in the assay on MET; 18% in the assay with MINK. Also, the “%Inh” value in the assay with MKK7 is given as 0%; in the assay on MKNK1, 8%; with MKNK2, 0%; in the assay with MLCK it was 19%.
`N#CC1(c2cccc(C(=O)Nc3cccc(Oc4ccc5nc(NC(=O)C6CC6)sc5n4)c3)c2)CC1`: the “%Inh” value in the assay with MEK5 is given as 99.1%; in the assay with MEK6 it was 18%; in the assay with MELK it was 1%; with MERTK it was 80%; in the assay with MET it was 2%; in the assay with MINK, 54%. Besides, the “%Inh” value worked out at 0% with MKK7, 40% in the assay on MKNK1, 0% in the assay on MKNK2 and 36% in the assay with MLCK.
Turning to `Cc1ccc(NC(=O)c2cccc(N3CCCCC3)c2)cc1-c1ccc(C(=O)NCC2CC2)cc1` [GSK1917008], the “%Inh” value in the assay on MEK5 came to 20%; in the assay on MEK6 it was 35%; with MELK it was 0%; in the assay on MERTK, 18%; with MET, 0%; in the assay with MINK, 0%. Also, the “%Inh” value in the assay with MKK7 is 0%; in the assay with MKNK1, 10%; in the assay with MKNK2, 18%; in the assay with MLCK, 0%.
Regarding `Cn1cc(-c2ccc3c(c2)CCN3C(=O)Cc2cc(F)cc(F)c2F)c2c(N)ncnc21` [GSK2634140], the “%Inh” value with MEK5 is recorded as 98.9%; in the assay with MEK6, 0%; with MELK, 12%; in the assay with MERTK, 38%; with MET it was 68%; with MINK, 21%. The “%Inh” value with MKK7 turned out to be 0%; in the assay with MKNK1, 5%; in the assay with MKNK2, 1%; with MLCK, 11%.
`COc1cc(Nc2ccnc3cc(-c4ccncc4)ccc23)cc(OC)c1OC.Cl` [GW494610]: the “%Inh” value turned out to be 99.8% in the assay with MEK5; 0% in the assay on MEK6; 18% in the assay with MELK; 13% in the assay on MERTK; 13% in the assay on MET; 95.1% in the assay on MINK. The “%Inh” value in the assay with MKK7 was found to be 23%; in the assay on MKNK1 it was 28%; in the assay on MKNK2 it was 14%; with MLCK, 0%.
Take `CS(=O)(=O)c1cccc(CNc2nc(Nc3ccc4c(c3)CCC(=O)N4)ncc2C(F)(F)F)c1`: the “%Inh” value in the assay on MEK5 is on record as 48%; with MEK6 it was 0%; with MELK, 26%; in the assay on MERTK, 56%; in the assay with MET, 83%; in the assay on MINK, 85%. The “%Inh” value turned out to be 0% in the assay with MKK7, 0% in the assay with MKNK1, 58% with MKNK2 and 0% with MLCK.
In the case of `Cl.Cl.NCC(NC(=O)c1cc(-c2cccnc2)c(-c2ccnc3[nH]ccc23)s1)c1ccccc1` (stereo not shown) [GSK1323434], the “%Inh” value is 59% in the assay with MEK5; 0% in the assay on MEK6; 20% in the assay on MELK; 13% in the assay with MERTK; 0% in the assay with MET; 80% in the assay with MINK. Moreover, the “%Inh” value in the assay with MKK7 is reported as 0%; with MKNK1 it was 0%; in the assay with MKNK2, 56%; with MLCK, 51%.
On to `COc1cccc(C2=C(Nc3cccc(O)c3)C(=O)NC2=O)c1` [SB-390771], for which the “%Inh” value with MEK5 is 71%; in the assay with MEK6 it was 2%; with MELK, 27%; with MERTK it was 18%; in the assay with MET, 21%; in the assay on MINK, 18%. Further, the “%Inh” value was 20% in the assay on MKK7, 11% with MKNK1, 5% in the assay on MKNK2 and 0% in the assay on MLCK.
Take `CN(C)c1ncnc2nc[nH]c12` [SKF-31736]: the “%Inh” value was determined as 51% with MEK5; 0% in the assay with MEK6; 0% with MELK; 10% with MERTK; 0% in the assay with MET; 2% in the assay on MINK. The “%Inh” value in the assay on MKK7 was 20%; in the assay with MKNK1 it was 0%; with MKNK2 it was 0%; in the assay on MLCK it was 0%.
As to `c1ccc(Oc2ccc(Nc3ccnc4cc(-c5ccc(CN6CCCCC6)o5)ccc34)cc2)nc1` [GW567143], the “%Inh” value turned out to be 100% in the assay with MEK5; 0% in the assay on MEK6; 0% with MELK; 50% in the assay on MERTK; 11% in the assay on MET; 25% in the assay with MINK. The “%Inh” value in the assay on MKK7 came to 0%; in the assay with MKNK1 it was 7%; with MKNK2, 37%; in the assay on MLCK, 0%.
On to `COc1cccc(-c2nc(-c3ccccc3)[nH]c2-c2ccncc2)c1` [SB-610250], for which the “%Inh” value in the assay with MEK5 came to 26%; in the assay on MEK6 it was 100%; in the assay with MELK, 14%; in the assay on MERTK it was 9%; with MET, 0%; in the assay on MINK, 10%. For the same compound, the “%Inh” value with MKK7 is listed as 0%; with MKNK1 it was 22%; in the assay on MKNK2, 5%; in the assay on MLCK, 0%.
For the compound `COc1cccc(NC(=O)NCCNc2ccnc(Nc3ccc(F)cc3)n2)c1` [GSK1379879], the “%Inh” value was 40% in the assay on MEK5; 0% with MEK6; 0% with MELK; 0% with MERTK; 0% with MET; 2% with MINK. The “%Inh” value worked out at 30% in the assay with MKK7, 12% in the assay on MKNK1, 7% with MKNK2 and 0% in the assay on MLCK.
